Measured values: PubChem BioAssay (NCATS)
Records with an inconclusive call do not appear. Activity calls are given as the source filed them. Calls follow the shape of the dose curve; as a rule, active = well fitted cell-killing curve with a large enough effect; inconclusive = small, poorly fitted or top-dose-only effect, or effect the other way; inactive = flat fitted curve, though single readings scatter.

How the values were obtained:
Test in all cases: Primary qHTS to identify gynecologic anti-cancer compounds using libraries of approved drugs and bioactive compounds (AID 1345084); also: nearly all actives have a fitted effect of over 55% in size
Conditions in all cases: Gynecologic cancer cell panel viability, ATPlite luminescence, 48 h; series mostly up to 57.5 µM
[1] = system: C33A
Summary of the method: (§1)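 Cytotoxicity screen measuring ATP content by luciferase luminescence. Each compound is applied at five concentrations for 48 h at 37 C with 5% CO2.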

[2] = system: CAOV3
Summary of the method: as §1

[3] = system: CASKI
Summary of the method: as §1
% is scaled to controls: 0 for no effect and ±100 for the full control effect.

CC1=C2CC3OC3(C)CCC3OC3(C)CC2OC1=O (configuration not stated)
inactive: Potency [1] | Potency [2] | Potency [3]

C=C1C(O[C@@H]2O[C@H](CO)[C@@H](O)[C@H](O)[C@@H]2O)CC2C(C)(C)C(O)CCC2(C)C1CC/C(C)=C\CO (some centres not stated)
inactive: Potency [1] | Potency [2] | Potency [3]

CC(=O)Oc1cc2c(s1)CCN([C@H](C(=O)C1CC1)c1ccccc1F)C2
inactive: Potency [1] | Potency [2] | Potency [3]

Cc1c(CN(C)C(=O)/C=C/c2cnc3c(c2)CCC(=O)N3)oc2ccccc12
inactive: Potency [1] | Potency [2] | Potency [3]

CC1(C)CC[C@]2(C(=O)O)CC[C@]3(C)C(=CCC4[C@@]5(C)C[C@@H](O)[C@H](O)C(C)(C)C5CC[C@]43C)[C@@H]2[C@@H]1O (some centres not stated)
inactive: Potency [1] | Potency [2] | Potency [3]

C=C1[C@H]2[C@H](O[C@@H]3O[C@H](COC(=O)/C=C/c4cc(OC)c(O)c(OC)c4)[C@@H](O)[C@H](O)[C@H]3O)OC=C(C(=O)O)[C@H]2C[C@@H]1O
inactive: Potency [1] | Potency [2] | Potency [3]

COc1cc(/C=C/C(=O)OC2[C@H](O)CC(O)(C(=O)O)C[C@H]2O)ccc1O (some centres not stated)
inactive: Potency [1] | Potency [2] | Potency [3]

CC(/C=C/C1(O)C2(C)COC1(C)CC(=O)C2)O[C@@H]1O[C@H](CO)[C@@H](O)[C@H](O)[C@H]1O (some centres not stated)
inactive: Potency [1] | Potency [2] | Potency [3]

O=C(c1ccccn1)c1cnn2c(-c3ccncc3)ccnc12
inactive: Potency [1] | Potency [2] | Potency [3]

C=C1C[C@]23C[C@H]1CC[C@H]2[C@]1(C)CCC[C@@]2(CO)C(=O)O[C@H]([C@H]21)[C@@H]3O
inactive: Potency [1] | Potency [2] | Potency [3]

OC[C@H]1O[C@@H](OC(CCCCc2ccc(O)cc2)CCc2ccc(O)cc2)[C@H](O[C@@H]2OC[C@](O)(CO)[C@H]2O)[C@@H](O)[C@@H]1O (some centres not stated)
inactive: Potency [1] | Potency [2] | Potency [3]

CC1(C)CCC[C@@]2(C)[C@H]1[C@H](O)C=C1COC(=O)[C@@]12O
inactive: Potency [1] | Potency [2] | Potency [3]

CC/C=C/CC1=C(CCCCCCCC(=O)O)CCC1=O
inactive: Potency [1] | Potency [2] | Potency [3]

CC(C)c1ccc(CC(=O)N2CCC[C@@H](c3cccc(OC(C)(C)C(=O)O)c3)C2)cc1
inactive: Potency [1] | Potency [2] | Potency [3]

C[C@@H]1C(=O)O[C@H]2CC34[C@H]5C[C@@H](C(C)(C)C)C36[C@@H](OC(=O)[C@@H]6O)O[C@@]4(C(=O)O5)[C@]21O (some centres not stated)
inactive: Potency [1] | Potency [2] | Potency [3]

C/C=C1/[C@H](O[C@@H]2O[C@H](CO)[C@@H](O)[C@H](O)[C@H]2O)OC=C(C(=O)OC)[C@H]1CC(=O)O[C@@H]1O[C@H](CO)[C@@H](O)[C@H](O)[C@H]1O
inactive: Potency [1] | Potency [2] | Potency [3]

C=C(C)[C@H]1C[C@@H](O)C(=C)CC[C@@H](O)C(=C)[C@@H](O)C1
inactive: Potency [1] | Potency [2] | Potency [3]

CC1CC(O)CC(C)(C)C1(O)CCO (configuration not stated)
inactive: Potency [1] | Potency [2] | Potency [3]

CCNC(=O)[C@@H]1CCCN1C(=O)[C@H](CCCN=C(N)N)NC(=O)[C@H](CC(C)C)NC(=O)[C@@H](C)NC(=O)[C@H](Cc1ccc(O)cc1)NC(=O)[C@H](CO)NC(=O)[C@H](Cc1c[nH]c2ccccc12)NC(=O)[C@H](Cc1cnc[nH]1)NC(=O)[C@@H]1CCC(=O)N1
inactive: Potency [1] | Potency [2] | Potency [3]

O=C(/C=C/c1ccc(O)c(O)c1)OCc1ccccc1O[C@@H]1O[C@H](CO)[C@@H](O)[C@H](O)[C@H]1O
inactive: Potency [1] | Potency [2] | Potency [3]

CC12CCC3C(C)(C)C(O)CCC3(C)C1Cc1c(oc(C(=O)O)cc1=O)O2 (configuration not stated)
inactive: Potency [1] | Potency [2] | Potency [3]

C[C@@H]1CC[C@H]2C(C)(C)[C@H](O)[C@H](O)C[C@]2(C)[C@@]12Cc1c(O)cc3c(c1O2)CNC3=O
inactive: Potency [1] | Potency [2] | Potency [3]

CC1CCC2(C(=O)OC3OC(CO)C(O)C(O)C3O)CCC3(C(=O)O)C(=CCC4C5(C)CCC(OC6OC(C)C(O)C(O)C6O)C(C)(C)C5CCC43C)C2C1C (configuration not stated)
inactive: Potency [1] | Potency [2] | Potency [3]

C=C1CCC2[C@@](C)(C=O)CCC[C@]2(C)[C@H]1CC/C(C)=C/CO (some centres not stated)
inactive: Potency [1] | Potency [2] | Potency [3]

CC1=CC(=O)C2C(C)(C)CCCC2(C)C12CCC1(COC(=O)C1)O2 (configuration not stated)
inactive: Potency [1] | Potency [2] | Potency [3]

C/C=C(/C)C(=O)O[C@H]1C=C(C)C[C@H](OC(=O)c2ccc(O)cc2)C2[C@](O)(C(C)C)CC[C@@]21C (some centres not stated)
inactive: Potency [1] | Potency [2] | Potency [3]

C=C1C(=O)OC2/C=C(\C)CC/C=C(\C(=O)O)CC/C=C(\C)CCC12 (configuration not stated)
inactive: Potency [1] | Potency [2] | Potency [3]

COc1cc(C2Oc3c(OC)cc(/C=C/C(=O)OC[C@H]4O[C@@H](OC(C)(C)C(=O)O)[C@H](O)[C@@H](O)[C@@H]4O)cc3C2CO)ccc1O (some centres not stated)
inactive: Potency [1] | Potency [2] | Potency [3]

C[C@@H]1C/C=C/C=C\C=C\C=C\[C@H](O[C@@H]2O[C@H](C)[C@@H](O)[C@H](N)[C@@H]2O)C[C@@H]2O[C@](O)(C[C@@H](O)C[C@H]3O[C@@H]3/C=C/C(=O)O1)C[C@H](O)[C@H]2C(=O)O
inactive: Potency [1] | Potency [2] | Potency [3]

CC1(C)NC2N(C1=O)c1ccccc1C2(O)CC(C(=O)O)n1cnc2ccccc2c1=O (configuration not stated)
inactive: Potency [1] | Potency [2] | Potency [3]

C=C1CC/C=C(/CO)C(=O)C[C@@H]2[C@@H]1CC2(C)C
inactive: Potency [1] | Potency [2] | Potency [3]

C(#Cc1cccc(CN2CCOCC2)c1)CCN1CCCCC1
inactive: Potency [1] | Potency [2] | Potency [3]

C=C[C@](C)(CC/C=C(\C)C(=O)O)O[C@@H]1OC[C@H](O)[C@H](O)[C@H]1O
inactive: Potency [1] | Potency [2] | Potency [3]

CCC(C)(O)C(O)C(=O)OCc1ccc(O[C@@H]2O[C@H](CO)[C@@H](O)[C@H](O)[C@H]2O)cc1 (some centres not stated)
inactive: Potency [1] | Potency [2] | Potency [3]

CC1(C)O[C@]23C[C@H]1C[C@H](OC(=O)c1ccoc1)[C@]2(C)[C@@H](OC(=O)c1ccoc1)CCC3(C)O (some centres not stated)
inactive: Potency [1] | Potency [2] | Potency [3]

CC(=O)c1c(C)cc(O[C@@H]2O[C@H](CO)[C@@H](O)[C@H](O)[C@H]2O)cc1O
inactive: Potency [1] | Potency [2] | Potency [3]

CC1(C)CC2C3=CCC4C5(C)CCC(OC6OC(CO)C(O)C(OC7OC(CO)C(O)C(OC8OC(CO)C(O)C(OC9OC(COC%10OC(CO)C(O)C(O)C%10O)C(O)C(O)C9O)C8O)C7O)C6O)C(C)(C)C5CCC4(C)C3(C)CCC2(C(=O)O)CC1O (configuration not stated)
inactive: activity change, negative = cytotoxicity [1] 6.53% [at 6.55 µM] | activity change, negative = cytotoxicity [2] 3.47% [at 6.55 µM] | activity change, negative = cytotoxicity [3] -0.0614% [at 6.55 µM]

C[C@@H]1O[C@@H](OC[C@H]2O[C@@H](OCCc3ccccc3)[C@H](O)[C@@H](O)[C@@H]2O)[C@H](O)[C@H](O)[C@H]1O
inactive: Potency [1] | Potency [2] | Potency [3]

CO[C@H]1C=C2C(CC[C@H](O[C@@H]3O[C@H](CO)[C@@H](O)[C@@H](O)[C@H]3O)C2(C)C)[C@]2(C)CC[C@]3(C)C([C@H](C)C(O)C(C=C(C)C)O[C@@H]4O[C@H](CO)[C@@H](O)[C@@H](O)[C@H]4O)CC[C@@]3(C)C12 (some centres not stated)
inactive: activity change, negative = cytotoxicity [1] -3.11% [at 11.6 µM] | activity change, negative = cytotoxicity [2] 7.91% [at 11.6 µM] | activity change, negative = cytotoxicity [3] -4.92% [at 11.6 µM]

C/C=C(\C)C(=O)O[C@H]1[C@@H](O[C@]2(COC(=O)CC(C)C)O[C@H](COC(=O)C(C)C)[C@@H](OC(C)=O)[C@@H]2O)O[C@H](COC(C)=O)[C@@H](O)[C@@H]1O
inactive: Potency [1] | Potency [2] | Potency [3]

CC(C)[C@H]1CCC(CO)=C[C@@H]1/C=C(\CO)C(=O)O
inactive: Potency [1] | Potency [2] | Potency [3]

O=C(c1ccc(C#Cc2cccc(F)c2)cn1)N1CC2CC2C1 (configuration not stated)
inactive: Potency [1] | Potency [2] | Potency [3]

Clc1ccc(CN[C@H]2CCN(c3ncc(Br)cn3)C2)c(Cl)c1
inactive: Potency [1] | Potency [2] | Potency [3]

CC(C)=CCC/C(C)=C/CC/C(C)=C/CC[C@]1(C)CCc2cc(O)cc(C)c2O1
inactive: Potency [1] | Potency [2] | Potency [3]

COC(=O)C1=CO[C@@H](O[C@@H]2O[C@H](CO)[C@@H](O)[C@H](O)[C@H]2O)[C@@H]2[C@@H](C(=O)OC)[C@@H](O)C(O)[C@H]12 (some centres not stated)
inactive: Potency [1] | Potency [2] | Potency [3]

COc1cc(C/C(=C/NC(C)=O)N(CC(=O)Cc2ccccc2)C(C)=O)cc2c1OCO2
inactive: Potency [1] | Potency [2] | Potency [3]

C/C(=C/CCC(CO)C1CCC2(C)C3CCC4C(C)(C)C(OC5OC(CO)C(O)C(O)C5O)CC(O)C45CC35CCC12C)COC1OC(CO)C(O)C(O)C1O (configuration not stated)
inactive: Potency [1] | Potency [2] | Potency [3]

CCC(C)/C=C(C)/C=C/C1=CC2=C(Cl)C(=O)C(C)(OC(C)=O)C(=O)C2=CN1C1CCCCN(C(CCC(N)=O)C(=O)O)C1=O (configuration not stated)
inactive: Potency [1] | Potency [2] | Potency [3]

Cc1cc(O)c(C(C)C)cc1O[C@@H]1O[C@H](CO)[C@@H](O)[C@H](O)[C@H]1O
inactive: Potency [1] | Potency [2] | Potency [3]

COc1cc(C(=O)OC[C@H]2O[C@H](O[C@@]3(CO)O[C@@H](CO)[C@H](O)[C@H]3O)[C@H](O)[C@@H](O)[C@@H]2O)ccc1O
inactive: Potency [1] | Potency [2] | Potency [3]

Cn1ccnc1CCOC(c1cc2nccc(C(=O)O)c2[nH]1)c1ccccc1Cl (configuration not stated)
inactive: Potency [1] | Potency [2] | Potency [3]

C[C@@H]1CCC2C(C)(C)[C@H](O)CC[C@]2(C)[C@@]12Cc1c(O)cc3c(c1O2)CN(CCO)C3=O (some centres not stated)
inactive: Potency [1] | Potency [2] | Potency [3]

COC(=O)CC[C@@H](C)[C@H]1CC[C@H]2[C@@H]3CC(=O)[C@H]4C[C@H](OC(C)=O)CC[C@]4(C)[C@H]3CC[C@]12C
inactive: Potency [1] | Potency [2] | Potency [3]

CC1CCC2C(C)(C)C(O)CCC2(C)C12Cc1c(O)cc3c(c1O2)CN(C(CCC(N)=O)C(=O)O)C3=O (configuration not stated)
inactive: Potency [1] | Potency [2] | Potency [3]
